PubChem BioAssay AID651871 (Sanford-Burnham Center for Chemical Genomics, 2012)
Values joined by “and” are separate entries in the source; they are usually repeats but may differ in a detail not shown here. Equal values may be shown once.

What follows are compounds tested on H9c2 (assay: protection of cardiomyocytes from stress damage, SAR follow-up, cell-based, panel, H9c2 and HL-1, ATP luminescence, set 2 (AID 651871;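 also: cells exposed to stressor for 2 h before ATP readout; reference of the scale not given here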)). Settings: H9c2/HL-1 cardiomyocytes, 2-deoxyglucose stress, with 2-deoxyglucose; run 3, at 79 µM (top of the series).
`COc1ccc2c(c1OC)C(=O)N1c3ccccc3C(=O)N(Cc3cccc(Cl)c3Cl)C21` (stereo not drawn) was tested, and the activity (protection/inhibition) was 71.2% and 81.8% and -10.3%. In the case of `CCOC(=O)c1cccc(NC(=O)CNC(=O)c2cc(-c3cc(OC)c(OC)c(OC)c3)nc3ccccc23)c1`, the activity (protection/inhibition) is reported as 92.4%. In the case of `COc1ccc2nc(-c3cc(OC)c(OC)c(OC)c3)cc(C(=O)NCC(=O)Nc3ccc(C(C)=O)cc3)c2c1`, the activity (protection/inhibition) is reported as 75.4%.
